Compound activity from PubChem BioAssay.
Rce1 inh: yeast Rce1p protease inhibitors, primary screen, biochemical, fluorescence, cell-free homogeneous; yeast membranes, quenched prenylated peptide cleavage fluorescence; calls only; 290,000 tested, 0.27% active; AID 2563, 2010; CAAX prenyl protease 2 (Saccharomyces cerevisiae (strain ATCC 204508 / S288c)), Q03530;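 active means fall in fluorescence gain of 50% or more versus controls, with final raw signal at or below 3038400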;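 further: plate controls were neutral control wells for no effect and wells lacking membranes for full effect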
DNA FID counter: compounds displacing fluorescent DNA intercalator, primary screen, artefact control for HCV NS3 helicase inhibitor project, biochemical, FID fluorescence. 290,000 tested, 0.17% active. AID 1845, 2009. DNA fluorescent intercalator displacement. inhibition, % at 7.9 µM; in the data active means inhibition above about 37%;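 further: 0% = vehicle and 100% = reference compound; higher means more ethidium bromide displaced from hairpin DNA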
PfM18AAP inh-1: PfM18AAP inhibitors, malaria aminopeptidase, primary screen, biochemical, QFRET, recombinant enzyme | H-Glu-NHMec fluorogenic cleavage | inhibition, % at 7.35 µM | 290,000 tested, 1.2% active | M18 aspartyl aminopeptidase (Plasmodium falciparum 3D7);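 active means inhibition above the campaign mean inhibition over all tested compounds plus 3 SD, cut at about 28% in these data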;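 further: 0% = plate median of test compound wells and 100% = 2 mM ZnCl2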
Kir21 block: inhibitors of mouse Kir2.1 inward-rectifier potassium channel; Inward rectifier potassium channel 2 (Mus musculus), P35561; HEK293-Kir2.1, FluxOR thallium flux fluorescence; stronger effect = lower value; B-score at 10 µM; 310,000 tested, 0.85% active;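 active means fluorescence ratio B-score at or below minus 3 SD of library scores, with starting-brightness B-score within 2 SD, cut at about -4.2 in these data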;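 further: channel flux triggered by added potassium and thallium sulfate stimulus; B-score of peak minus minimum fluorescence over baseline after thallium stimulus; more negative B-score means stronger Kir2.1 block with less thallium influx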
Target sequence (P35561 whole entry, looked up): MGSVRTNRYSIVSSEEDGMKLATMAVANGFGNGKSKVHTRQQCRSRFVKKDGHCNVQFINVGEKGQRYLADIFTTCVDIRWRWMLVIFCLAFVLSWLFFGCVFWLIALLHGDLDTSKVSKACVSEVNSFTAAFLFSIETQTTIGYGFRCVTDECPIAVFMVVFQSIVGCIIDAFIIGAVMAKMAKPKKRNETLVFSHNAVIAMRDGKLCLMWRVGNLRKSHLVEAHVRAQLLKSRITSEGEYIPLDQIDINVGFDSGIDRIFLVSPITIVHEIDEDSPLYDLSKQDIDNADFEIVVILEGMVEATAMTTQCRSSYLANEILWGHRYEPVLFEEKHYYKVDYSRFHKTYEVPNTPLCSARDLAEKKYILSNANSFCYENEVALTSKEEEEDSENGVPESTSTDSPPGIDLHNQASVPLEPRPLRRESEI
PfM18AAP inh-2: PfM18AAP inhibitors, malaria aminopeptidase, confirmation, biochemical, QFRET, recombinant enzyme, triplicate | AID 2170, 2009 | shares compounds with PfM18AAP inh-1 | H-Glu-NHMec fluorogenic cleavage | 2,400 tested, 28% active | inhibition, % at 7.35 µM;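 active means mean inhibition over replicate wells above the hit cutoff set for the earlier primary screen, cut at about 29% in these data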;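 further: 0% = median of test compound wells and 100% = 2 mM ZnCl2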
CTSL1 counter: cathepsin L1 inhibitors, retest, confirmation, counter-screen for PFM18AAP inhibitor project, biochemical, QFRET, triplicate. purified cathepsin L1, Z-Leu-Arg-MCA fluorescence. 2,400 tested, under 10 active. inhibition, % at 5.96 µM. shares compounds with PfM18AAP inh-1;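 active means average inhibition across replicates above the hit cutoff set in the earlier primary screen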;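 further: 0% = median of test compound wells and 100% = Z-Phe-Ala-diazomethylketone 1 µM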
The depositor's hits bear a star; i = inactive; nt = no result given. Most compounds without a hit are left out; they make up all but 2.3% or so of the library.

SMILES	Rce1 inh	DNA FID counter	PfM18AAP inh-1	Kir21 block	PfM18AAP inh-2	CTSL1 counter
Cc1cc(NC(=O)CSc2nnc(-c3ccco3)o2)no1	i	3.6	47.0*	-0.44	-18.9	-2.5
OC(CNCc1ccccn1)c1ccccc1 (configuration not stated)	i	2.2	1.0	-1.35	nt	nt
NNc1ccc(S(=O)(=O)N2CCCCC2)cn1	i	-5.4	33.3*	1	31.2*	0.6
O=C(NNc1nc2cc3c(cc2s1)OCO3)c1ccc(F)cc1	i	8.9	42.1*	-3.33	5.5	-1.9
COc1cccc(/C=N/n2c(COc3ccccc3)n[nH]c2=S)c1O	i	-14.8	22.8	0.58	nt	nt
Cc1cccc(C)c1N=Nc1c(C)cc(O)cc1C	i	8.9	4.3	0.11	nt	nt
COCc1ccc(CN2CCCCC2C(=O)Nc2ccc(Oc3ccccc3)nc2)o1 (configuration not stated)	i	-17.5	4.5	0.05	nt	nt
COC(=O)C1=C(C)NC(=S)NC1c1ccc(-c2cc(Cl)ccc2Cl)o1 (configuration not stated)	i	-39.9	36.2*	-2.92	-55.4	8.7
CCCCn1c(N)c(N(CC(C)C)C(=O)CSc2nnc(C)n2-c2ccc(OC)cc2)c(=O)[nH]c1=O	i	nt	nt	0.39	nt	nt
Cn1ncc2c(NNC(=O)c3ccc(Cl)cc3Cl)ncnc21	i	-5.9	40.9*	-1.02	-2.0	0.5
C=CCNC(=O)N1CCCC(C(=O)c2cccc(OC(C)C)c2)C1 (configuration not stated)	i	-23.9	1.6	0	nt	nt
C=C(C)CSc1nc2sc3c(c2c(=O)n1-c1ccc(C)cc1)CCN(C)C3	i	-8.0	17.6	0.73	nt	nt
Cc1cc(-c2n[nH]c(=S)n2-c2ccccc2)nn1C	i	-5.8	18.7	-0.4	nt	nt
CN=c1scc(-c2ccc(F)cc2)n1/N=C/c1ccc(O)c(O)c1	nt	-22.3	54.0*	nt	48.4*	3.0
O=C(NCc1cccnc1)NC1(C(F)(F)F)Oc2ccc(Cl)cc2O1 (configuration not stated)	i	1.1	79.8*	0.24	82.8*	-0.9
O=C(NC(=S)Nn1cnnc1)c1cccc(Br)c1	i	-2.1	69.1*	0.27	87.3*	0.6
Cc1cc(NC(=O)NC2(C(F)(F)F)Oc3ccc(Cl)cc3O2)no1 (configuration not stated)	i	-1.6	88.5*	0.56	83.2*	-2.0
O=C(CCc1ccc(O)c(O)c1)NNC(=S)NCCc1ccccc1	i	-7.3	68.4*	1.27	30.4*	-0.6
CN(C)S(=O)(=O)c1ccc(C(=O)OCC2CCCO2)cc1 (configuration not stated)	i	-9.2	-8.1	-2.59	nt	nt
C=CCc1c(C)nc(-c2ccccc2)nc1N/N=C(\C)c1ccc(N)cc1	i	-0.1	52.1*	0	14.3	-2.7
NC(=O)C1CCN(C(=O)c2ccc3c(=O)n(Cc4ccco4)c(SCc4ccc([N+](=O)[O-])cc4)nc3c2)CC1	i	-57.2	3.2	-0.46	nt	nt
COc1ccc(OC)c(NC(=O)NC2(C(F)(F)F)Oc3ccccc3O2)c1	i	-2.0	62.7*	2.48	-7.4	2.2
O=C(N/N=C/c1ccc(O)c(O)c1)N/N=C/c1ccc(O)c(O)c1	i	-8.8	79.7*	-1.32	64.0*	-5.0
Oc1c(C(Nc2nc3ccccc3s2)c2ccco2)ccc2cccnc12 (configuration not stated)	i	-11.3	25.6	-0.9	nt	nt
COc1cccc(C2C(C(=O)c3cccs3)=C(O)C(=O)N2c2cc(C)on2)c1 (configuration not stated)	nt	-5.0	34.8*	-1.09	-36.1	1.9
SMILES	Rce1 inh	DNA FID counter	PfM18AAP inh-1	Kir21 block	PfM18AAP inh-2	CTSL1 counter
CCc1ccccc1NC(=O)CN(c1ccc(OC)cc1OC)S(=O)(=O)c1ccccc1	i	-38.1	3.0	-0.69	nt	nt
COc1cc(CNc2ccc(CNc3ncn[nH]3)cc2)cc(Cl)c1OCc1ccccc1	i	-9.3	34.2*	0.25	-41.3	0.7
O=C(Cc1ccccc1)Nc1nc(=O)c2ccccc2s1	i	-2.5	39.8*	-0.01	-52.5	-11.0
O=C(CSc1nc2cc(S(=O)(=O)N3CCOCC3)ccc2o1)Nc1c(F)cccc1F	i	-5.9	32.1*	-0.5	2.9	-0.9
O=C(O)c1ccc(CS(=O)(=O)c2ccc(Br)cc2)cc1	i	-3.1	-7.2	0.48	nt	nt
Cc1ccc(O)c(C=Nc2cc(C)ccc2O)c1	i	-6.1	31.8*	0.69	37.0*	-2.0
N#C/C(=C/c1cccc(O)c1)C(=O)NCc1ccc(Cl)cc1	i	1.7	15.6	0.46	nt	nt
Nc1nc(Sc2ccc(C(F)(F)F)cc2[N+](=O)[O-])n[nH]1	i	-5.9	63.3*	-0.73	55.6*	-6.1
COc1cccc(NC(=S)N2CCN(S(C)(=O)=O)CC2)c1	i	-1.1	2.2	0.66	nt	nt
CCOc1ccc2ccccc2c1/C=N/NC(=O)c1cc(C)[nH]n1	i	-20.0	-2.2	0.95	nt	nt
O=C(C/C=N\OCc1ccc([N+](=O)[O-])cc1)Nc1ccccc1	i	2.4	33.4*	-0.14	-33.0	-1.3
COCCNC(=O)c1cc(-c2ccccc2)nn1CC1CC(c2cccc([N+](=O)[O-])c2)=NO1 (configuration not stated)	i	nt	nt	0.96	nt	nt
COc1cc(/C=N/N2C(C)CCCC2C)cc(OC)c1O (configuration not stated)	i	-10.9	39.2*	0.67	-31.4	-7.8
CN1C(=O)N(c2cccc3ccccc23)C(n2cncn2)C1(C)C (configuration not stated)	i	-2.8	80.8*	0.44	77.5*	-0.8
CCOc1ccccc1NS(=O)(=O)c1cccs1	i	-0.7	-0.5	-0.44	nt	nt
O=C1/C(=C\c2cccc(O)c2O)SC(=S)N1Cc1ccccc1	i	-2.9	57.8*	0.02	20.1	-2.6
C#CCOCCOCCOCCNc1nc(N2CCN(C(=O)[C@H](CCCCN)n3cc(C(N)CO)nn3)CC2)nc(N2CCN(C(=O)[C@H](CCC(=O)O)n3cc(C(N)[C@H](C)CC)nn3)CC2)n1 (some centres not stated)	i	14.0	-1.5	-0.83	nt	nt
COc1cccc(OCC(=O)N2CCCc3ccccc32)c1	nt	-23.6	1.8	-0.29	nt	nt
Cc1cc2oc(=O)c(CC(=O)NCCCO)c(C)c2c2occ(C(C)(C)C)c12	i	-37.0	2.1	-0.05	nt	nt
Cc1ccc(C(=O)CSc2nc3cc(S(=O)(=O)N4CCOCC4)ccc3o2)cc1	i	2.0	11.6	-0.37	nt	nt
COCCNC(=O)NC1(C(F)(F)F)Oc2ccc(Cl)cc2O1 (configuration not stated)	i	-2.7	82.7*	1.3	60.8*	1.1
O=C(CSc1nnc(-c2ccccc2Br)o1)Nc1nncs1	i	-5.9	43.8*	2.09	-2.3	-3.6
NC(=O)C1CCN(C(=S)c2ccc(-c3ccc(Br)cc3)o2)CC1	i	-12.0	49.0*	0	-13.2	7.1
